Shiga inhibitor: inhibitors of Shiga toxin in Vero cells. Vero cells, Shiga toxin protein synthesis inhibition reporter. inhibition, % at 38.7 µM. 290,000 compounds, 9.2% hits. AID 2315; in the data active = inhibition mostly above about 28%, no sharp cut-off; inactive = mostly below about 43%; note: 0% is about no effect
Tb PYK inh: T. brucei pyruvate kinase inhibition; 410,000 compounds, 0.12% hits; Potency, µM (highest dose often 76.8 µM), without a hit: at the highest dose activity, negative = inhibition, hits mostly inhibitors; TbPYK enzyme, Kinase-Glo Plus ATP luminescence, 45 min; Q57TT1; AID 624173; note: potency is the fitted concentration of half-maximal effect; % is set by controls: 0 for no effect and ±100 for the full control effect; nearly all actives have a fitted effect of over 50% in size
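Readout: single end-point luminescence (Kinase-Glo Plus, 10 min). Reaction conditions were TbPYK/substrate plus 130 uM ADP, 45 min at RT, pH 7.2 TEA buffer. No-enzyme wells served as controls, and data were normalized before concentration-response fitting.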
Cycloheximide cs: counter-screen hit for Shiga toxin inhibitors, cycloheximide; max response, %; 300,000 compounds, 12% hits; AID 2314; cell reporter, cycloheximide protein synthesis inhibition counterscreen; in the data active = max response mostly above about 13%, no sharp cut-off; inactive = mostly below about 14%; note: read at 38.3 µM for the half of the compounds with a filed dose; 0% is about no effect
LmPK inhibitor: inhibitors of Leishmania mexicana pyruvate kinase; 290,000 compounds, 0.37% hits; Q27686; purified LmPK, Kinase-Glo ATP luminescence, 1 h; Potency, µM (doses to about 57.5 µM), inactives show top-dose activity change, negative = inhibition, actives largely listed as inhibitors; note: potency is the fitted concentration of half-maximal effect; % is set by controls: 0 for no effect and ±100 for the full control effect
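0.1 nM LmPK, 0.5 mM PEP, 0.1 mM ADP; 50 mM imidazole pH 7.2, 7 mM MgCl2, 50 mM KCl; 1 h RT. Kinase-Glo luminescence readout, normalized to no-enzyme (full inhibition) and uninhibited wells.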
Giardia FBPA inh: inhibitors of Giardia lamblia fructose-1,6-bisphosphate aldolase. 290,000 compounds, 0.71% hits. Potency, µM (titrated, usually from 59.6 µM), for inactives: at the top dose activity, negative = inhibition, hits mostly inhibitors. purified Giardia FBPA. A8B2U2. AID 2451; note: potency is the fitted concentration of half-maximal effect; % is set by controls: 0 for no effect and ±100 for the full control effect; nearly all actives have a fitted effect of over 55% in size
Target sequence (A8B2U2 whole entry, looked up): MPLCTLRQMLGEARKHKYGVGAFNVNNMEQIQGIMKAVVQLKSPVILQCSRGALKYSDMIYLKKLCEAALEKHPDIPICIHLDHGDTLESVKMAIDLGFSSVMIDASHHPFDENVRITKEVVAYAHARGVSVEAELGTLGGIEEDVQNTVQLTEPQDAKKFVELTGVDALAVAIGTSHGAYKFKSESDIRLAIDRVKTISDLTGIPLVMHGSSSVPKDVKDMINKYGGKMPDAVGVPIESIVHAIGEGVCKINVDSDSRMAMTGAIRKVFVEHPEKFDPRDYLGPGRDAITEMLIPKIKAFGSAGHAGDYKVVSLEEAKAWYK
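Giardia FBPA (40 nM reagent) was preincubated 10 min at RT with compound (up to 57.5 uM final), then substrate plus GAPDH/TPI/NAD/arsenate coupling system with diaphorase/resazurin was added; resorufin fluorescence (525/598 nm) was read after 20 min.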
Sm TGR block: S. mansoni TGR enzyme inhibition; Q962Y6; purified TGR, DTNB reduction, TNB absorbance 405 nm; Potency, µM (titrated, usually from 114 µM), for the others: at the top dose activity change, negative = inhibition, actives largely listed as inhibitors; 360,000 compounds, 3% hits; note: potency is the fitted concentration of half-maximal effect; % is set by controls: 0 for no effect and ±100 for the full control effect; nearly all actives have a fitted effect of over 60% in size
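Kinetic colorimetric format: TGR-catalysed, NADPH-driven DTNB reduction monitored via TNB absorbance. Enzyme dispensed at 20 nM; compound exposure 15 min at room temperature before reaction start.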
The depositor's hits bear a star; ? = inconclusive; / = not tested or not shown; [ ] = dose if it differs, or a comment. Shown is part of a subset that was picked to be rich in hits. Unless noted, calls come from the whole dose curve; as a rule, active = well fitted curve in the direction sought with a large enough effect; inconclusive = small, poorly fitted or top-dose-only effect, or another doubt; inactive = no such curve, though single readings can be large; an effect the other way counts as inactive or inconclusive.

SMILES	Shiga inhibitor	Tb PYK inh	Cycloheximide cs	LmPK inhibitor	Giardia FBPA inh	Sm TGR block
CCN(CC)C(=O)C1=C(C)N(Cc2ccc(F)cc2)C(=O)C(CC(=O)NCCN2CCOCC2)C1 (stereo not drawn)	/	-8%	/	/	/	/
CCC(CC)C(=O)Nc1cccc(-c2cn3cccnc3n2)c1	/	6%[15.4 µM]	/	/	/	1%
Cc1cccc(NC(=O)Nc2cccc(C)n2)n1	86*	0%	20*	-4%	0%	7%
CCOc1ccc(NC(=O)COC(=O)C2CC2C)cc1 (stereo not drawn)	/	-2%	/	/	/	/
Cc1ccc2nc(CN3CCN(S(=O)(=O)c4ccc(C(C)C)cc4)CC3)oc2c1	/	2%	/	/	/	4%
COc1ccc(NC(=S)Nc2cc(C)cc(C)n2)cc1OC	25	5%	21*	0%	-12%	-16%
COc1ccc(CNC(=O)c2sccc2C)cc1	22	-1%	15*	-1%	-1%	1%
CC(C)Nc1nc(Cl)nc(Nc2ccccc2)n1	53*	-1%	39*	2%	16%	-7%
CCOc1ccccc1NC(=O)NCc1ccc2c(c1)CCN2C(=O)c1ccccc1	/	9%	/	/	/	-12%
Clc1ccc(C(Cl)(Cl)Cl)c(Cl)c1	/	2%	/	/	/	2.8µM*
O=C(Cn1ncc(Cl)c(Cl)c1=O)N1CCc2ccccc21	-2	0%	8	0%	-6%	16µM*
COc1cc(NC(=O)c2cccc(C)c2)ccc1NC(=O)c1cc2ccccc2o1	49	-2%	13*	0%	5%	-11%
COCCN1CCN(C(=O)c2cc(COc3ccc(Cl)cc3OC)on2)CC1	94*	-15%	58*	-12%	/	-32%
CCOc1ccc(NC(=O)c2cc(=O)c3ccc(C)c(C)c3o2)cc1	/	-2%	/	/	/	1%
CC1(C)CC[C@]2(C(=O)n3ccnc3)CC[C@]3(C)[C@H](C(=O)C=C4[C@@]5(C)C=C(C#N)C(=O)C(C)(C)[C@@H]5CC[C@]43C)[C@@H]2C1	/	-7%	/	/	/	/
CC(C)N(CCC(=O)c1ccc2ccccc2c1)Cc1ccccc1	/	0%	/	/	12%	0.13µM*
CCCCCc1ccc(-c2nnc(N)s2)cc1	74*	11%	43*	1%	9%	20%
COc1ccc(NC2=CC(=O)CC(c3ccccc3)C2)cc1 (stereo not drawn)	-8	-4%	22*	-1%	0%	/
COc1cccc(-c2nc(C(N)=O)c3c(n2)n(-c2ccc4c(c2)OCO4)c(=O)n3C)c1OC	/	-2%	/	/	/	-4%
Cc1c(Cl)cccc1-n1ncc(C(=O)N2CCc3ccccc3C2)c1C1CCN(C(=O)OC(C)(C)C)CC1	/	1%	/	/	/	3%
CC(=O)OC/C=C(C)/C=C/C=C(C)/C=C/C1=C(C)CCCC1(C)C	5	0%	14	/	-4%	/
CN(Cc1ccccc1)S(=O)(=O)c1ccc(Cl)c(C(=O)OCC(=O)NC2CCS(=O)(=O)C2)c1 (stereo not drawn)	/	-6%	/	/	/	/
COc1ccccc1S(=O)(=O)N1CCn2cccc2C1C (stereo not drawn)	/	0%	/	/	/	?
O=C1CN(c2nc(-c3cccs3)nc3sc4c(c23)CCCC4)CCN1	58*	?	35*	-1%	-11%	-36%
O=c1ccc(-c2ccccc2)nn1Cc1c(F)cccc1Cl	/	-8%	/	/	/	8%
NC(=O)NC(=O)COC(=O)c1ccc2noc(-c3ccccc3)c2c1	44	-5%	-4	3%	0%	-3%
Cc1ccc(NC(=S)Nc2cccc3ccccc23)cc1F	81*	4%	42*	3%	0%	1%

Assay outcomes (PubChem)
